PubChem BioAssay
Values joined by “and” are separate entries in the source; they are usually repeats but may differ in a detail not shown here. Equal values may be shown once. Results filed as inconclusive are left out. The source holds several records for some structures; these can differ, active in one and inactive in another. Active and inactive are the calls of the source.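 How the source made its calls, unless noted: active means normalized viability below 100% at a tested concentration; inactive means the rest.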

Tests used:
[1] = kinase inhibitors against Plasmodium liver-stage infection, cell-based, known kinase inhibitor set, luminescence, hepatoma host viability (AID 624392; call rule not given here;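 further: infected cells incubated roughly two days before readout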); details: Plasmodium liver stage in hepatoma cells, luciferase luminescence, concentration not given here; liver cell % of control: measured here: host liver cell viability; parasite % of control: stronger effect = lower value
[2] = growth inhibition of DIPG glioma cells, dose response, cell-based, SU-DIPG-IV, MIPE4.0, CellTiter-Glo, qHTS (AID 1347063; cut-off not given, nearly all actives have AC50 up to about 30 µM;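 further: compound exposure lasted 48 hours before the viability readout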); details: SU-DIPG-IV viability, CellTiter-Glo ATP luminescence
[3] = growth inhibition of DIPG glioma cells, dose response, cell-based, SU-DIPG-XIII, MIPE5.0, CellTiter-Glo, qHTS (AID 1347064; cut-off not given, nearly all actives have AC50 up to about 23 µM;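 further: cells exposed to compound for 48 hours before the viability read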); details: SU-DIPG-XIII viability, CellTiter-Glo ATP luminescence
[4] = viability loss in pontine glioma line – cell-based, SU-DIPG-XXV, MIPE5.0, CellTiter-Glo, qHTS, dose response (AID 1347065; cut-off not given, nearly all actives have AC50 up to about 26 µM;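 further: cells exposed to compound for 48 hours before ATP readout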); details: CellTiter-Glo ATP luminescence
[5] = JHH-DIPG-1 glioma cell viability, MIPE5.0 library, CellTiter-Glo luminescence, qHTS (AID 1347067; cut-off not given, nearly all actives have AC50 up to about 26 µM;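 further: cells exposed to compound for 48 hours before readout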); details: JHH-DIPG-1 glioma viability, CellTiter-Glo ATP luminescence
[6] = sensitizers of A549 cells to miR-34 induction, primary screen, imaging, A549 dox-inducible miR-34, nuclei and caspase counts (AID 1347080;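 active means compounds whose cell count with miR-34 switched on is under 0.7 times the count with it off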); details: A549 miR-34 inducible, Hoechst nuclei count, 48 h
[7] = modifiers of HSF1 nuclear foci, imaging, Selleck Cancer Library (AID 1347162; in the data active means plate-normalised HSF1 focus index below about 0.46); details: human cells, at 10 µM; SSMD: measured here: HSF1 foci SSMD mean; cell count: measured here: cell number; plate-normalised HSF1 focus index: stronger effect = lower value
[8] = survival rescue of mitochondrial mutant cells in low glucose, primary screen, MELAS cybrids, Rieske KO mouse fibroblasts, CellTiter-Glo (AID 1508586;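 active means mean z-score across replicates of 1.96 or higher in either the MELAS or the Rieske mutant cell line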;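 further: z relative to plate mean and SD of compound and empty wells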)
[9] = ovarian cancer cell viability with rucaparib, profiling panel, oncology-focused library, rucaparib conditional (AID 1508598); details: patient-derived ovarian cancer cells, CellTiter-Glo viability, 144 h, stronger effect = lower value
[10] = SU-DIPG-VI glioma cell viability, MIPE4.0 library, CellTiter-Glo luminescence, qHTS (AID 1347066; cut-off not given, nearly all actives have AC50 up to about 30 µM;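 further: cells exposed to compound for 48 hours before readout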); details: CellTiter-Glo ATP luminescence
[11] = biological target: NAD(+) hydrolase SARM1 (Homo sapiens) (UniProt Q6SZW1); assay: SARM1 TIR NADase inhibitors, cell lysate, NAD-Glo luminescence (AID 1508614;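 active means compound whose remaining NAD level is above about 45 nM, limit read from the data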); details: SAM-TIR HEK293T lysate NADase, at 1 µM, stronger effect = higher value
NAD(+) hydrolase SARM1 (Homo sapiens), sequence (Q6SZW1 whole entry, looked up): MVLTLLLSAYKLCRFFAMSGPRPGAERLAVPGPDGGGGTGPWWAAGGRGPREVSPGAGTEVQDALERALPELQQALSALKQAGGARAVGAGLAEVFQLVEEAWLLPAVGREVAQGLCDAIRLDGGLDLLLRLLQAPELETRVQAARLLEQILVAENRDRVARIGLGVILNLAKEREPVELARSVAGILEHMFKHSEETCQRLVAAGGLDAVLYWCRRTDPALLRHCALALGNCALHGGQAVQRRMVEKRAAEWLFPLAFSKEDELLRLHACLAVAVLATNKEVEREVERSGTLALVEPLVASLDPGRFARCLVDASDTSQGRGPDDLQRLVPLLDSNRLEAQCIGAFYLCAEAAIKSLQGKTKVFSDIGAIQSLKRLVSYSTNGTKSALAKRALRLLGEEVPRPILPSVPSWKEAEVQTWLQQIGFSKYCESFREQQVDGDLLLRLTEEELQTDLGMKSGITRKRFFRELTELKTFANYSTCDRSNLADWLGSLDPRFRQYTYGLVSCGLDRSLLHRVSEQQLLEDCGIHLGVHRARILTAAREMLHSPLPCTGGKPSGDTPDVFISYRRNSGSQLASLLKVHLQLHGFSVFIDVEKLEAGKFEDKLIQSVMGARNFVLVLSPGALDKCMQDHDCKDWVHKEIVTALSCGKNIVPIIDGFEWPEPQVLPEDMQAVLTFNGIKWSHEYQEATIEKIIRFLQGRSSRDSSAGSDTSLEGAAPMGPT

## Cc1nc(N)sc1-c1ccnc(Nc2ccc(N3CCOCC3)cc2)n1
[1]
  liver cell % of control: 72.4% and 73.5% and 98.2%
  parasite % of control: 0.414% (inactive) and 0.47% (inactive) and 0.326% (active)
[2]
  AC50: 20.9 µM (active)
[3]
  AC50: 5.9 µM (active)
[4]
  AC50: 2.63 µM (active)
[5]
  AC50: 14.8 µM (active)
[6]; stronger effect = lower value, cell number ratio, induced over uninduced
  fold change: 0.855 (inactive)
[6]; measured here: relative caspase fold change +Dox/-Dox
  fold change: 1.29
[6]; measured here: total cells with miR-34 induction, stronger effect = lower value
  cell count: 1260
[6]; measured here: total cells without miR-34 induction
  cell count: 1470
[7]
  SSMD: 3.31
  cell count: 7110
  plate-normalised HSF1 focus index: 1.12 (inactive)
[8]; MELAS cybrid survival, CellTiter-Glo 48 h, stronger effect = higher value
  z-score: 1.86 (inactive)
[8]; Rieske KO mouse fibroblast survival, CellTiter-Glo 72 h
  z-score: -0.218
[9]; at 0.000305 µM, OCI-C5x cells, with rucaparib 10 µM, 100% = cells with rucaparib alone
  viability: 109% (inactive)
[9]; at 0.000305 µM, OCI-C5x cells, without rucaparib
  viability: 111% (inactive)
[9]; at 0.000305 µM, OCI-P5x cells, with rucaparib 20 µM, 100% = cells with rucaparib alone
  viability: 125% (inactive)
[9]; at 0.000305 µM, OCI-P5x cells, without rucaparib
  viability: 120% (inactive)
[9]; at 0.00122 µM, OCI-C5x cells, with rucaparib 10 µM, 100% = cells with rucaparib alone
  viability: 110% (inactive)
[9]; at 0.00122 µM, OCI-C5x cells, without rucaparib
  viability: 112% (inactive)
[9]; at 0.00122 µM, OCI-P5x cells, with rucaparib 20 µM, 100% = cells with rucaparib alone
  viability: 115% (inactive)
[9]; at 0.00122 µM, OCI-P5x cells, without rucaparib
  viability: 120% (inactive)
[9]; at 0.00488 µM, OCI-C5x cells, with rucaparib 10 µM, 100% = cells with rucaparib alone
  viability: 104% (inactive)
[9]; at 0.00488 µM, OCI-C5x cells, without rucaparib
  viability: 112% (inactive)
[9]; at 0.00488 µM, OCI-P5x cells, with rucaparib 20 µM, 100% = cells with rucaparib alone
  viability: 117% (inactive)
[9]; at 0.00488 µM, OCI-P5x cells, without rucaparib
  viability: 124% (inactive)
[9]; at 0.0195 µM, OCI-C5x cells, with rucaparib 10 µM, 100% = cells with rucaparib alone
  viability: 104% (inactive)
[9]; at 0.0195 µM, OCI-C5x cells, without rucaparib
  viability: 95.4% (active)
[9]; at 0.0195 µM, OCI-P5x cells, with rucaparib 20 µM, 100% = cells with rucaparib alone
  viability: 116% (inactive)
[9]; at 0.0195 µM, OCI-P5x cells, without rucaparib
  viability: 113% (inactive)
[9]; at 0.0781 µM, OCI-C5x cells, with rucaparib 10 µM, 100% = cells with rucaparib alone
  viability: 109% (inactive)
[9]; at 0.0781 µM, OCI-C5x cells, without rucaparib
  viability: 108% (inactive)
[9]; at 0.0781 µM, OCI-P5x cells, with rucaparib 20 µM, 100% = cells with rucaparib alone
  viability: 115% (inactive)
[9]; at 0.0781 µM, OCI-P5x cells, without rucaparib
  viability: 115% (inactive)
[9]; at 0.313 µM, OCI-C5x cells, with rucaparib 10 µM, 100% = cells with rucaparib alone
  viability: 109% (inactive)
[9]; at 0.313 µM, OCI-C5x cells, without rucaparib
  viability: 110% (inactive)
[9]; at 0.313 µM, OCI-P5x cells, with rucaparib 20 µM, 100% = cells with rucaparib alone
  viability: 116% (inactive)
[9]; at 0.313 µM, OCI-P5x cells, without rucaparib
  viability: 113% (inactive)
[9]; at 1.25 µM, OCI-C5x cells, with rucaparib 10 µM, 100% = cells with rucaparib alone
  viability: 101% (inactive)
[9]; at 1.25 µM, OCI-C5x cells, without rucaparib
  viability: 113% (inactive)
[9]; at 1.25 µM, OCI-P5x cells, with rucaparib 20 µM, 100% = cells with rucaparib alone
  viability: 113% (inactive)
[9]; at 1.25 µM, OCI-P5x cells, without rucaparib
  viability: 111% (inactive)
[9]; at 5 µM, OCI-C5x cells, with rucaparib 10 µM, 100% = cells with rucaparib alone
  viability: 107% (inactive)
[9]; at 5 µM, OCI-C5x cells, without rucaparib
  viability: 108% (inactive)
[9]; at 5 µM, OCI-P5x cells, with rucaparib 20 µM, 100% = cells with rucaparib alone
  viability: 97% (active)
[9]; at 5 µM, OCI-P5x cells, without rucaparib
  viability: 102% (inactive)

## COc1c(Cl)cc2c([nH]c3cnccc32)c1NC(=O)c1cccnc1C
[2]
  AC50: 2.96 µM (active)

## CNC(=O)c1c(C)oc2cc(Oc3ncnc4cc(OC)c(OC)cc34)ccc12
[3]
  AC50: 9.34 µM (active)
[4]
  AC50: 6.61 µM (active)

## CNC(=O)[C@H](CC1=CN=C2C=CCC=C12)NC(=O)[C@@H](CC(=O)NO)CC(C)C
[2]
  AC50: 0.0372 µM (active)
[10]
  AC50: 0.0332 µM (active)

## CO/N=C(/C(=O)N[C@@H]1C(=O)N2C(C(=O)O)=C(CSC(=O)c3ccco3)CS[C@H]12)c1csc(N)n1
[2]
  AC50: 23.5 µM (active)
[11]
  remaining NAD: 10 nM (inactive)

## CON(C)C(=O)N1N=C(c2cc(F)ccc2F)S[C@]1(CCCN)c1ccccc1
[2]
  outcome: inactive
[10]
  outcome: inactive
